# Assay outcomes: PubChem, National Center for Advancing Translational Sciences (NCATS)
# The full list was thinned out, with hits kept by preference.
# APEX1 inh = APE1 (human) endonuclease inhibition; P27695; recombinant APE1, TAMRA/BHQ-2 abasic DNA cleavage fluorescence; Potency, µM (series often up to 65.8 µM), inactives show top-dose activity change, negative = inhibition, actives largely listed as inhibitors; hit rate 0.35% among 350,000; AID 2517;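 note: plate controls were vehicle for no effect and reference inhibitor for full effect; nearly all actives have a fitted effect of over 55% in size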
#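 Enzyme (0.75 nM final) and test compound are incubated 15 min at room temperature before adding 50 nM quenched THF abasic-site duplex. Cleavage dequenches TAMRA, followed at 525/598 nm over three reads one minute apart.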
# RECQ1 helicase = blocks DNA unwinding by human RECQ1 | Potency, µM (series often up to 57.3 µM), without a hit: top-dose activity, negative = inhibition, actives largely listed as inhibitors | P46063 | RECQ1 DNA unwinding, red fluorescence kinetic read | hit rate 0.54% among 240,000;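 note: plate controls were vehicle for no effect and no enzyme for full effect; nearly all actives have a fitted effect of over 30% in size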
#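 50 nM RECQ1T1 preincubated 15 min with compound in Tris pH 8.0 buffer with MgCl2, DTT, Tween-20 and 2.5 ug/ml poly(dI-dC); started with 200 nM TAMRA/BHQ-2 forked duplex and 2 mM ATP. Unwinding read as fluorescence (525/598 nm), two reads 2 h apart.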
# JMJD2E inh = JMJD2E (human) inhibition; JMJD2E catalytic domain, FDH-coupled NADH fluorescence (FDH is formaldehyde dehydrogenase); hit rate 1.6% among 230,000; B2RXH2; Potency, µM (doses to about 57.1 µM), for the others: at the top dose activity change, negative = inhibition, hits mostly inhibitors; active = well fitted inhibition curve with a large enough effect, not every such curve was filed as active; inconclusive = small, poorly fitted or top-dose-only effect, or another doubt; inactive = no such curve, though single readings can be large or run the other way;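 note: 0% = wells with enzyme and -100% = buffer wells without enzyme; nearly all actives have a fitted effect of over 50% in size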
# L3MBTL1 block = L3MBTL1 (human) inhibition; Q9Y468; AlphaScreen L3MBTL1–H3K9me1 peptide binding; Potency, µM (highest dose often 57.1 µM), for inactives: top-dose activity, negative = inhibition, most hits filed as inhibitors; hit rate 0.66% among 230,000; note: nearly all actives have a fitted effect of over 60% in size
#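 AlphaScreen assay: L3MBTL1 (50 nM final) was preincubated 30 min at room temperature with biotinylated H3(1-15)K9me1 peptide (75 nM final), then 30 min with library compounds; streptavidin donor and nickel chelate acceptor beads (10 ug/mL final) added, 30 min dark.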
# BLM inh = inhibitors of human Bloom syndrome helicase BLM. Potency, µM (top dose mostly 56.1 µM), inactives show at the top dose activity change, negative = inhibition, hits mostly inhibitors. hit rate 0.2% among 350,000. recombinant BLM DNA unwinding, fluorescence dequenching. AID 2528. P54132;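 note: plate controls were vehicle for no effect and no enzyme for full effect; nearly all actives have a fitted effect of over 35% in size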
# Active calls of the source: *; i = inactive; ? = inconclusive; · = not tested or not shown; ! = not confirmed by another sample; [ ] = dose if it differs, or a comment. Unless noted, calls come from the whole dose curve; as a rule, active = well fitted curve in the direction sought with a large enough effect; inconclusive = small, poorly fitted or top-dose-only effect, or another doubt; inactive = no such curve, though single readings can be large; an effect the other way counts as inactive or inconclusive. Unless noted, % is set by controls: 0 for no effect and ±100 for the full control effect; potency is the fitted concentration of half-maximal effect.
SMILES,APEX1 inh,RECQ1 helicase,JMJD2E inh,L3MBTL1 block,BLM inh
O=c1[nH]c(=S)n(-c2ccccc2)c(O)c1/C=N/N1CCCCC1c1cccnc1 (stereo not drawn),?,25.1µM*,-7.4%,·,-5.0%
NNCc1cccc(O)c1,-11.4%,-8.6%,22.4µM*!,·,3.2%
O=C1NC(=O)N(Cc2ccc(F)cc2)C(=O)/C1=C\c1ccc([N+](=O)[O-])s1,?,31.6µM*,28.2µM*,·,-18.1%
NC(CC(=O)O)C1CCCCC1 (stereo not drawn),15.2%,1.7%,-7.1%,3.2%,2.9%
c1cc2cc(c1)C[n+]1ccc(c3ccccc31)NCc1ccc(cc1)CNc1cc[n+](c3ccccc13)C2,?,i,17.8µM*,·,250.9%
C=CCN1C(=O)NC(=O)/C(=C\c2ccc(-c3ccccc3[N+](=O)[O-])o2)C1=O,-7.9%,-3.2%,-23.3%,-5.8%,-3.8%
CN(C)c1ccc(/C=C2\C(=O)NC(=O)N(CCc3ccc(F)cc3)C2=O)cc1,1.1%,i,?,·,-3.9%
O=C(C1CCC(=O)N1Cc1ccccc1Cl)N1CCC2(CC1)OCCO2 (stereo not drawn),0.5%,-7.9%,-4.4%,·,0.2%
CN1CCC23c4c5ccc(O)c4O[C@@H]2[C@H](O)C=CC3C1C5 (stereo partly drawn),33.5%,·,·,2.0%,·
COc1ccc(N2C(=O)NC(=O)/C(=C\c3ccc([N+](=O)[O-])s3)C2=O)cc1,?,?,25.1µM*,22.4µM*,-18.0%
CC(=O)[O][Hg][c]1ccccc1,26.4%,9.0%,2.24µM*,·,5.3%
CC(=O)C1=C(O)[C@@H]2[C@@H]3c4c[nH]c5cccc(c45)C[C@@H]3C(C)(C)N2C1=O,?,-5.1%,12.6µM*,·,3.2%
C[C@]12C=CC(=O)C=C1CCC1C2=CC[C@]2(C)[C@@H](C(=O)CN3CCN(c4cc(N5CCCC5)nc(N5CCCC5)n4)CC3)CC[C@@H]12 (stereo partly drawn),-12.3%,?,?,·,·
O=c1[nH]c(=O)n(-c2ccccc2)c(O)c1/C=C/C=Nc1ccccc1,-3.1%,-17.7%,-10.5%,9.2%,-12.0%
Cc1ccccc1-n1c(O)c(C(c2ccncc2)c2c(O)n(-c3ccccc3C)c(=O)[nH]c2=O)c(=O)[nH]c1=O,-6.8%,-4.3%,17.8µM*,·,-1.8%
CC(=O)C1=C(O)C2C3c4c[nH]c5cccc(c45)CC3C(C)(C)N2C1=O (stereo not drawn),-0.1%,-3.6%,?,·,-0.3%
CCOc1ccc(CN(CCc2ccc3c(c2)OCO3)Cc2cccc(C)c2)cc1,·,·,·,·,-8.4%
O=C1NC(=S)NC(=O)C1=Cc1ccc2c(c1)CCN2CCCCl,17.8µM*,?,?,·,15.8µM*
OC1/C(=C/c2ccc(Cl)cc2Cl)N2CCC1CC2 (stereo not drawn),9.6%,-12.5%,4.8%,·,1.2%
COc1ccc(/C=C2/C(=O)N(Cc3ccco3)C(=O)N(C(C)C)C2=O)cc1,22.4µM*,25.1µM*,?,?,-21.9%
COC(=O)C1=Nc2ccccc2/C1=C\c1c(O)n(-c2ccc(Br)cc2)c(=O)[nH]c1=O,33.6%,5.1%,3.8%,-14.4%,-5.1%
COc1ccccc1N1C(=O)NC(=O)/C(=C/c2ccc([N+](=O)[O-])s2)C1=O,-11.9%,-25.9%,?,·,-13.8%
CCOC(=O)c1ccc(N2C(=O)CC(N3CC=C(c4ccc(F)cc4)CC3)C2=O)cc1 (stereo not drawn),-11.6%,-11.1%,14.1µM*,?,-4.4%
COc1c(CC=C(C)C)c2c(c3oc(=O)c(-c4ccc(O)cc4)c(O)c13)C=CC(C)(C)O2,-2.0%,i,?,·,-0.1%
COc1cc2c(c(OC)c1OC)-c1ccc(O)c(=O)cc1[C@H](N)CC2,11.7%[21 µM],-7.0%[25.9 µM],7.94µM*,·,-16.3%[21.4 µM]
